# Laboratory results as given in the supplement of paper PMC10849652.
# About 7,900 targets were measured; listed, in parts, are those with a hit and a random draw of the rest. About 0.6% of all pairs of compound and target were hits. Unmarked numbers belong to inactive results.
# Experiments:
# Test in all cases: log2 fold change, soluble protein after heating vs DMSO (PISA); higher = thermal stabilisation; K562 cells, 10 uM, 30 min; active = over 0.2 and 3.5 SD of the protein, either way, in both replicates (recomputed)
# erlotinib = compound: C#Cc1cccc(Nc2ncnc3cc(OCCOC)c(OCCOC)cc23)c1 [erlotinib]
# Procedure, shortened: (§1)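 Quantification of soluble protein used TMTpro 16plex LC-MS/MS, with channel sums equalised. Samples were the supernatant after 21,000xg for 90 min of pooled aliquots from K562 cells (2×10^6 cells/mL) treated with 10 μM compound for 30 min, heated for 3 min over 48°C-58°C, and extracted in PBS with 0.5% NP-40 at 4°C. Values, from duplicates, describe thermal stability against control samples on a log2 fold-change scale.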
# [1] = compound: C/C(=N\NC(=O)C1=CC(=CC=C1)S(=O)(=O)N2CCOCC2)/C3=C(C=CC(=C3)Cl)O
# Procedure, shortened: as §1
# [2] = compound: C1=CC(=C(C=C1Cl)C2=NC3=NC=CN=C3C(=N2)NC4=CC=NC=C4)F
# Procedure, shortened: as §1
# [3] = compound: C1=CC(=CC=C1C2=NC3=C(N2)C=C(C=C3)C(=O)N)OC4=CC=C(C=C4)Cl
# Procedure, shortened: as §1
# [4] = compound: C1=CC2=C(C=CC(=C2)/C=C\3/C(=O)NC(=NCC4=CC=CS4)S3)N=C1
# Procedure, shortened: as §1
# [5] = compound: C1=CC2=NC=CN=C2C=C1/C=C/3\C(=O)NC(=O)S3
# Procedure, shortened: as §1
# [6] = compound: C1=CC=C(C=C1)C2=NC(=C(N2)C3=CC=NC=C3)C4=CC(=C(C=C4)Cl)O
# Procedure, shortened: as §1
# [7] = compound: C1=CC=C2C(=C1)C3=NNC4=CC=CC(=C43)C2=O
# Procedure, shortened: as §1
# [8] = compound: C1CCN(C1)C(=O)NC2=CC=CC(=C2)NC3=NC=C(C(=N3)NCCC4=CN=CN4)Br
# Procedure, shortened: as §1
# [9] = compound: C1CN(CCC1(CC2=CC=C(C=C2)Cl)N)C3=NC=NC4=C3C=CN4
# Procedure, shortened: as §1
# UniProt O14980, sequence (O14980 whole entry, looked up): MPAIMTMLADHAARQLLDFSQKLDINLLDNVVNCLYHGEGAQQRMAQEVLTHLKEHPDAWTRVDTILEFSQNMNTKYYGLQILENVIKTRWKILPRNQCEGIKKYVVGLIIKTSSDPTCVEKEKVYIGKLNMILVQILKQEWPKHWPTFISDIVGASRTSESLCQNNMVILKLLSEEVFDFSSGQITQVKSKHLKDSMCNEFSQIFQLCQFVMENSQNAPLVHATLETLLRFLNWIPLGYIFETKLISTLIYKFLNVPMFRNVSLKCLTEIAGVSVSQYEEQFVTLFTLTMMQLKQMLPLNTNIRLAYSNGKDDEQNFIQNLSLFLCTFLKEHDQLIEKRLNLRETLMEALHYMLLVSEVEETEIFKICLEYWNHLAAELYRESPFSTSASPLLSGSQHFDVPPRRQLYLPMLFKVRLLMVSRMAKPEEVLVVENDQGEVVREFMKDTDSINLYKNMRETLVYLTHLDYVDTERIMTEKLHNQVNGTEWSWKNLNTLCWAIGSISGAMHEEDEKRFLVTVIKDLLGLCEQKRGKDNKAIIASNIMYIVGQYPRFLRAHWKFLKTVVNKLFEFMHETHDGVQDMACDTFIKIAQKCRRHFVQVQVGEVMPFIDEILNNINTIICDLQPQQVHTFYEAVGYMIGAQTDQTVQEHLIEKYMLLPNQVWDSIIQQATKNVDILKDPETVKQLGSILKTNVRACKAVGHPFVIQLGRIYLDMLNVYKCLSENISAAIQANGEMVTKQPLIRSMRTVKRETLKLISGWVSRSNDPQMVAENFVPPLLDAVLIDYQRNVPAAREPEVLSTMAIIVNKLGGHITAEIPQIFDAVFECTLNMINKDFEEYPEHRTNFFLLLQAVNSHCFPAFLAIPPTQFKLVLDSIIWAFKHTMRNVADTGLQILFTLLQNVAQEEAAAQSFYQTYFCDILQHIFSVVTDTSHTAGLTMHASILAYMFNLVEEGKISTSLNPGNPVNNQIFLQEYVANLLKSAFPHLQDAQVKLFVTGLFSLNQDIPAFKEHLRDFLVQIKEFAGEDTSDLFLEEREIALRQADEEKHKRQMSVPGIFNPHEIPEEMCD
# UniProt Q86Y07, sequence (Q86Y07 whole entry, looked up): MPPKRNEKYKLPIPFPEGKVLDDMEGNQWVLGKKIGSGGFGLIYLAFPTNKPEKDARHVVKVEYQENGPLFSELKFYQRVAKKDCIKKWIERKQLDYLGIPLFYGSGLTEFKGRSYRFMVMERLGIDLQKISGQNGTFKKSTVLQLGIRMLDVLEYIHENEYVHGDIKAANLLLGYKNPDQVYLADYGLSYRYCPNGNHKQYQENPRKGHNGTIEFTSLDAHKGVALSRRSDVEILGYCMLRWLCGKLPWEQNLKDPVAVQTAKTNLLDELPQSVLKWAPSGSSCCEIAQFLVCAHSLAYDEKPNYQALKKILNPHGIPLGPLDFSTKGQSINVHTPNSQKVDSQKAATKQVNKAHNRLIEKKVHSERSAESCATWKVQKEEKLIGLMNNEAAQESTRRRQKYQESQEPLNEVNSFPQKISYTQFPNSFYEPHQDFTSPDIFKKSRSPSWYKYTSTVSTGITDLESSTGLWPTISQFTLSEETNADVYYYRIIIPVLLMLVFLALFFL
# UniProt P12270, sequence (P12270 whole entry, looked up): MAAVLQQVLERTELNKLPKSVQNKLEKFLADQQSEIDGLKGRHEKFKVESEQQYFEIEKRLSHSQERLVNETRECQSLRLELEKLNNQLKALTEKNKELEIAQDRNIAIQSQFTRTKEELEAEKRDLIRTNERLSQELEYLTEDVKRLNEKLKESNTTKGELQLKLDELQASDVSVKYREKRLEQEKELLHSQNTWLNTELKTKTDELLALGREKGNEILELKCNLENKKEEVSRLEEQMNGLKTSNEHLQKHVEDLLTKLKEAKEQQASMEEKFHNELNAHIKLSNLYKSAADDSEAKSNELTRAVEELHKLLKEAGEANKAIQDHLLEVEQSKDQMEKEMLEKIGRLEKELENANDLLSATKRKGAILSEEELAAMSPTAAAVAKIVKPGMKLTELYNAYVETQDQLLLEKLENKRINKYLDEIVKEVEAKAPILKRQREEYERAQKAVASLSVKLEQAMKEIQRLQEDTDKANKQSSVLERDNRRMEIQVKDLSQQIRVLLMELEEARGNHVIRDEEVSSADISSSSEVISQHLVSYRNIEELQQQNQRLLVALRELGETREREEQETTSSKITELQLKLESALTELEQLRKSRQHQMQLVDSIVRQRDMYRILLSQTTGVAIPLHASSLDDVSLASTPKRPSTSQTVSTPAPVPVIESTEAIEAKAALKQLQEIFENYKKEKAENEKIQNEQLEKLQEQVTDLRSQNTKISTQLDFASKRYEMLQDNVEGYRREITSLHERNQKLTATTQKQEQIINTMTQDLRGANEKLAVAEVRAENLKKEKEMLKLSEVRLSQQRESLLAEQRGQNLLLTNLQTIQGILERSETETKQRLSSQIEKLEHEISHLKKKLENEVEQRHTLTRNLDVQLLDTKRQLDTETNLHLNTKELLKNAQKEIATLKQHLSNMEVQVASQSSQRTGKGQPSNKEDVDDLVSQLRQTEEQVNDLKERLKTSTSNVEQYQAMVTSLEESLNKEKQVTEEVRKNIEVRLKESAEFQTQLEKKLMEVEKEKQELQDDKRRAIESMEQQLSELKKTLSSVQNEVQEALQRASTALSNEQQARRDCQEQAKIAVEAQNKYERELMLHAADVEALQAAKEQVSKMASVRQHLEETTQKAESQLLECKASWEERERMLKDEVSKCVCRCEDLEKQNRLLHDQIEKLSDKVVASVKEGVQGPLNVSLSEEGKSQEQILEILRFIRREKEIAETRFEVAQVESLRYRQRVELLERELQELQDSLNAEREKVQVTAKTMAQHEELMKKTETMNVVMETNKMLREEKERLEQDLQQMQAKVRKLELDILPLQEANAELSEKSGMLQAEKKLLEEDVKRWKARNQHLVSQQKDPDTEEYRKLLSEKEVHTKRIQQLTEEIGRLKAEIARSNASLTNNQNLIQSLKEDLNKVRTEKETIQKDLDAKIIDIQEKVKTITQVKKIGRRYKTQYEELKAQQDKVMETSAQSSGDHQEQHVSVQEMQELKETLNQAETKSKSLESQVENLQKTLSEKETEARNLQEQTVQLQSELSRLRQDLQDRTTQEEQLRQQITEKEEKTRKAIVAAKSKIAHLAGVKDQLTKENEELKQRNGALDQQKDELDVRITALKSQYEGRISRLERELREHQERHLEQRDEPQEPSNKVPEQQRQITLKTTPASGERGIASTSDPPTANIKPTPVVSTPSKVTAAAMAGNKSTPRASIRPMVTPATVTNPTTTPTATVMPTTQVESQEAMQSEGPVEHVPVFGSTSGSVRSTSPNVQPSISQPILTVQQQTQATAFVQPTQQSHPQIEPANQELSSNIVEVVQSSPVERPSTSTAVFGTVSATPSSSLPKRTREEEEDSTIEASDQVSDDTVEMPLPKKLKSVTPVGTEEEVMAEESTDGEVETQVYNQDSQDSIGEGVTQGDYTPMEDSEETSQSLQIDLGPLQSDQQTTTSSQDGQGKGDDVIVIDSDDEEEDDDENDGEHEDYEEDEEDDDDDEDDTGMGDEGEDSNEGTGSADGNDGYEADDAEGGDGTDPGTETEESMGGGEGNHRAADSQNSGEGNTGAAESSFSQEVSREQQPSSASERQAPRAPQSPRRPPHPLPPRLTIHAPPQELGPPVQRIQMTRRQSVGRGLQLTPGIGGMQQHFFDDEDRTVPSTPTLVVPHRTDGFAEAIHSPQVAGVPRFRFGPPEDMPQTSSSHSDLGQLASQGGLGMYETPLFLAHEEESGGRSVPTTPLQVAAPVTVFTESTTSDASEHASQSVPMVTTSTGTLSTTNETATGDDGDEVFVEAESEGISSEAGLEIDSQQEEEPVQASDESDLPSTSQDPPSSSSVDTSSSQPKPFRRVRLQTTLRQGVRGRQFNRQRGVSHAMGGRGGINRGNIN
# UniProt Q9BXJ8, sequence (Q9BXJ8 whole entry, looked up): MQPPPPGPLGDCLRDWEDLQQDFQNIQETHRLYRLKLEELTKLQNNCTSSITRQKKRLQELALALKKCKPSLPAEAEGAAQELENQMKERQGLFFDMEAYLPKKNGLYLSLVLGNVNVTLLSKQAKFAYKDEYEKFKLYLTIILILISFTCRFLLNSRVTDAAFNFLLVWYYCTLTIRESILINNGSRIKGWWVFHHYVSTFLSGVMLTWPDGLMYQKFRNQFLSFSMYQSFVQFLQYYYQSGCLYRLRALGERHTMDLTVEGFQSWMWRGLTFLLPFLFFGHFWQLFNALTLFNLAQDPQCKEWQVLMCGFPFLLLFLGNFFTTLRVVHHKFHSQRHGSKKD
# UniProt Q86WV6, sequence (Q86WV6 whole entry, looked up): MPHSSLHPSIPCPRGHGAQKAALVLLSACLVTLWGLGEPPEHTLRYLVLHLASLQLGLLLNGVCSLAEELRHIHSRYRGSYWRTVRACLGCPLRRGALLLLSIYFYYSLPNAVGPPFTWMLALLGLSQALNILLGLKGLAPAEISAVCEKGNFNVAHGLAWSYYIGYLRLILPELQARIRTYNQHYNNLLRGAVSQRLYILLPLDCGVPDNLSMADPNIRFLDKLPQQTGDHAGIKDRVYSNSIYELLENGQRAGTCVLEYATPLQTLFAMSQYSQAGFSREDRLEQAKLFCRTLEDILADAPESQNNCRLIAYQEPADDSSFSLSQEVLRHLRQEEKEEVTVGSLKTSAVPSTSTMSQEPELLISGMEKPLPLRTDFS
# UniProt P61960, sequence (P61960 whole entry, looked up): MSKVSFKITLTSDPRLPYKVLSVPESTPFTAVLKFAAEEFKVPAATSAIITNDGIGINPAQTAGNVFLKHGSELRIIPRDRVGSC
# UniProt Q8WVY7, sequence (Q8WVY7 whole entry, looked up): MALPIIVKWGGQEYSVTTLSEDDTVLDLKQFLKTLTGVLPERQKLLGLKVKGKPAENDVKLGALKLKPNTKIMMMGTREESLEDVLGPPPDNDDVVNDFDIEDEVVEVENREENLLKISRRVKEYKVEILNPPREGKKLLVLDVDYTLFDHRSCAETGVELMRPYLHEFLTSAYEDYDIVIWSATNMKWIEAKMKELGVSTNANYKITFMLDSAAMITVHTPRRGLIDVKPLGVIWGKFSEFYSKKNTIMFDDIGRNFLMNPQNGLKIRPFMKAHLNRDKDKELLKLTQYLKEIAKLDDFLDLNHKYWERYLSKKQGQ
Target,log2 fold change (erlotinib),log2 fold change [1],log2 fold change [2],log2 fold change [3],log2 fold change [4],log2 fold change [5],log2 fold change [6],log2 fold change [7],log2 fold change [8],log2 fold change [9]
TMEM173 (UniProt Q86WV6),0.028,0.018,-0.012,-0.078,0.068,0.019,-0.044,-0.032,0.02,-0.05
VRK2 (UniProt Q86Y07),0.004,0.014,-0.021,-0.026,-0.065,0.011,-0.02,0.118,0.013,0.072
U2AF1 isoform 2 (UniProt Q01081),0.015,0.119,-0.02,-0.036,-0.038,0.015,0.036,-0.036,-0.071,-0.071
WDCP (UniProt Q9H6R7),0.083,-0.003,0.058,0.065,-0.015,0.134,-0.022,-0.068,-0.012,-0.011
WDR61 (UniProt Q9GZS3),0.021,0.066,0.051,0.027,0.057,-0.016,0.01,0,0.077,0.026
XPO1 (UniProt O14980),0.019,0.118,0.045,-0.06,0.061,0.041,0.051,-0.036,0.002,-0.027
UBLCP1 (UniProt Q8WVY7),0.03,0.089,0.024,-0.022,-0.029,0.005,-0.019,0.038,0.035,-0.262 (active)
VPS13B (UniProt Q7Z7G8),0.032,0.024,0.028,0.009,0.048,-0.025,0.032,-0.017,-0.052,0.058
TXNRD1 (UniProt Q16881),0.021,0.049,0.057,-0.006,0.009,0.074,0.027,0.019,0.005,0.046
XPO6 (UniProt Q96QU8),0.07,0.056,-0.465 (active),-0.055,0.093,-0.15,-0.01,-0.008,0.087,0.02
WDR43 (UniProt Q15061),0.001,-0.003,0.008,-0.001,-0.028,0.015,-0.008,0.017,-0.013,0.042
USP7 (UniProt Q93009),0.089,0.139,0.046,0,0.159,0.004,0.068,0.085,-0.04,-0.003
UBE2Q1 (UniProt Q7Z7E8),0.058,0.006,0.059,0.017,0.019,0.061,0.014,0.026,-0.016,-0.037
XRCC6 (UniProt P12956),0.025,0.103,0.093,0.011,0.065,0.031,-0.023,-0.036,-0.043,-0.025
TMEM192 (UniProt Q8IY95),0.044,-0.017,0.011,-0.008,-0.011,0.067,0.011,-0.017,0.039,0.038
UCHL5 isoform 3 (UniProt Q9Y5K5),0.047,0.106,0.415,-0.124,-0.036,0.125,-0.11,0.102,0.207,-0.103
UFL1 (UniProt O94874),0.06,0.075,0.037,-0.03,0.021,0.021,0.069,0.096,-0.012,-0.101
TMEM120A (UniProt Q9BXJ8),-0.036,0.109,0.174,0.053,0,0.236,-0.02,-0.036,-0.071,0.1
TPR (UniProt P12270),-0.113,0.023,-0.001,-0.011,-0.098,0.174,-0.104,-0.118,0,-0.142
USP24 (UniProt Q9UPU5),0.126,-0.147,0.101,-0.113,0.092,0.148,0.141,0.094,0.181,0.297
TRIM4 (UniProt Q9C037),0.004,0.031,0.035,-0.199,0.002,-0.01,-0.029,0.135,-0.111,-0.073
TMEM63B (UniProt Q5T3F8),-0.037,0.063,-0.024,-0.009,-0.066,0.012,-0.076,-0.033,0.011,0.065
VPS16 (UniProt Q9H269),0.104,0.128,-0.004,-0.034,0.093,0.087,-0.031,-0.018,-0.007,-0.128
UBE4B isoform 4 (UniProt O95155),-0.01,0.026,0.041,-0.016,0,0.055,0.026,-0.013,-0.008,-0.025
VPS18 (UniProt Q9P253),0.026,0.065,0.019,0.023,0.04,0.04,-0.086,-0.012,-0.006,-0.024
WDR46 (UniProt O15213),-0.209,-0.231,-0.816 (active),0.008,-0.154,0.065,-0.055,0.052,0.057,-0.087
UFM1 isoform 2 (UniProt P61960),-0.132,0.108,0.06,0.14,0.07,0.032,,-0.003,0.08,0.004
USP25 isoform 3 (UniProt Q9UHP3),0.007,0.086,0.02,0.002,0.028,0.005,-0.024,0.011,-0.038,0.043
